Bioassay records deposited in PubChem by National Center for Advancing Translational Sciences (NCATS).
Only some compounds are listed: those with a hit (about 6.2% of all), similar ones and a draw of the others.
HT1080 IDH1KD tx = HT-1080 IDH1 knockdown cell toxicity (counter line) | HT-1080 IDH1 knockdown viability, ATP luminescence, 48 h | Potency, µM (titrated, usually from 46.1 µM), for inactives: at the top dose activity, negative = toxicity, hits mostly cytotoxic | 2% of 360,000 active;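 note: 0% = DMSO wells and -100% = cell-free medium wells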
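Cytotoxicity counter-line: IDH1KD HT-1080, 48 h, CellTiter-Glo. Curves classed by r2, magnitude and activity.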
KB-V1 MDR tox = KB-V1 MDR subline cytotoxicity; KB-V1 MDR cells viability, CellTiter-Glo, 72 h; Potency, µM (titrated, usually from 46.1 µM), actives largely listed as cytotoxic; 3.4% of 400,000 active; AID 1347076; note: % is set by controls: 0 for no effect and ±100 for the full control effect; nearly all actives have a fitted effect of over 60% in size
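Luminescent ATP read-out (CellTiter-Glo, 10 min) measures survival of drug-selected KB-V1 MDR cells after 72 h, 37 degrees C compound exposure. Medium: phenol-red-free DMEM, 10% FBS. Values from fitted concentration-response curves.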
HT1080-NT tox = kills 2HG-producing HT-1080-NT fibrosarcoma cells; HT-1080-NT fibrosarcoma viability, CellTiter-Glo ATP luminescence, 48 h; AID 686970; Potency, µM (titrated, usually from 46.1 µM), for inactives: top-dose activity, negative = less viability, hits mostly cytotoxic; 1.6% of 360,000 active;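 note: NT is the 2HG producing partner of a matched IDH1 knockdown line; 0% = DMSO-treated cells and -100% = media-only wells without cells; nearly all actives have a fitted effect of over 55% in size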
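Read-out is CellTiter-Glo luminescence after 10 minutes at room temperature, following 48 hours' compound treatment of HT-1080-NT cells (750 cells/well, RPMI, 5% FBS, 37 degrees C).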
ATXN2 expr inh = ATXN2 expression inhibition; HEK-293 ATXN2-luciferase reporter, luminescence, 24 h; Potency, µM (highest dose often 57 µM), for inactives: at the highest dose activity change, negative = inhibition, hits mostly inhibitors; 0.72% of 360,000 active; note: % is set by controls: 0 for no effect and ±100 for the full control effect; nearly all actives have a fitted effect of over 55% in size
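ATXN2-luciferase reporter cells (luciferase flanked by upstream and downstream ATXN2 gene portions) were treated 24 h at 37 °C with compounds at up to 57 uM. SteadyGlo luminescence gave expression; GF-AFC fluorescence gave viability.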
ATXN viability = cell viability loss in ATXN counter-screen; Potency, µM (doses to about 56.7 µM), actives largely listed as cytotoxic; 0.49% of 400,000 active; S2 cells (HEK-293 line with an ATXN2-luciferase reporter) viability, CellTiter-Fluor protease fluorescence, 24 h; AID 651635; note: nearly all actives have a fitted effect of over 40% in size
KB-3-1 tox = kills parental KB-3-1 adenocarcinoma cells; KB-3-1 viability, CellTiter-Glo ATP luminescence, 72 h; Potency, µM (top dose mostly 46.1 µM), actives largely listed as cytotoxic; 1.4% of 400,000 active; AID 1347075; note: % is set by controls: 0 for no effect and ±100 for the full control effect; nearly all actives have a fitted effect of over 60% in size
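KB-3-1 parental drug-naive adenocarcinoma cells in DMEM/10% FBS, incubated 72 h at 37 C with pin-transferred compounds across a concentration series. Viability by CellTiter-Glo luminescence; concentration-response curves fitted after normalization.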
* marks the source's active call; other numbers are inactive results. Calls come from the whole dose curve; as a rule, active = well fitted curve in the direction sought with a large enough effect; inconclusive = small, poorly fitted or top-dose-only effect, or another doubt; inactive = no such curve, though single readings can be large; an effect the other way counts as inactive or inconclusive. Potency is the fitted concentration of half-maximal effect.

`CC(C)(C)c1ccc(CN2C3=NCCCN3c3ccccc32)cc1` gave HT1080 IDH1KD tx 23µM*, KB-V1 MDR tox inconclusive, HT1080-NT tox inconclusive, ATXN2 expr inh inconclusive, ATXN viability inconclusive and KB-3-1 tox inconclusive.
For CCC(C)(C)n1nnnc1C(C(C)C)N(Cc1ccco1)Cc1cc2cc3c(cc2[nH]c1=O)OCO3 (stereo not given) the results were HT1080 IDH1KD tx -28%, KB-V1 MDR tox 15µM*, HT1080-NT tox -2%, ATXN2 expr inh inconclusive, ATXN viability inconclusive and KB-3-1 tox inconclusive.
Cc1c(C(=O)NCc2ccc3c(c2)OCO3)sc2nc(-c3ccc(F)cc3)cn12 was read as HT1080 IDH1KD tx 2%, KB-V1 MDR tox inactive, HT1080-NT tox 0%, ATXN2 expr inh -10%, ATXN viability inactive and KB-3-1 tox inactive.
CC(C)c1c(C(=O)NCc2cccnc2)cnn1-c1nccc(-c2cccs2)n1 was read as ATXN viability inactive.
For O=C(C[N+]12CN3CN(CN(C3)C1)C2)c1ccc(Cl)cc1 the results were KB-V1 MDR tox inactive and KB-3-1 tox inactive.
`Cc1ccnc(NC(=O)c2ccc(C(=O)c3ccccc3)cc2)c1` gave HT1080 IDH1KD tx inconclusive, KB-V1 MDR tox 21µM*, HT1080-NT tox -29%, ATXN2 expr inh inconclusive, ATXN viability inactive and KB-3-1 tox inconclusive.
For O=C1Nc2cccnc2N(C(=O)CCl)c2ccccc21 the results were HT1080 IDH1KD tx 16µM*, KB-V1 MDR tox 16µM*, HT1080-NT tox inconclusive, ATXN2 expr inh inconclusive, ATXN viability 20µM* and KB-3-1 tox 21µM*.
Cc1ccc(C2=NOC(=O)/C2=C\C=C\c2ccccc2)cc1 was read as HT1080 IDH1KD tx 13µM*, KB-V1 MDR tox inconclusive, HT1080-NT tox 9.2µM*, ATXN2 expr inh inconclusive, ATXN viability inconclusive and KB-3-1 tox inconclusive.
`COc1ccc(S(=O)(=O)Nc2cc(C)cc(C)n2)c2ccccc12` gave HT1080 IDH1KD tx 0%, KB-V1 MDR tox inactive, HT1080-NT tox 7%, ATXN2 expr inh -1%, ATXN viability inactive and KB-3-1 tox inactive.
`CCOC(=O)c1scc(-c2ccc(C)cc2)c1S(=O)(=O)Nc1cc(Cl)ccc1OC` gave KB-V1 MDR tox inactive, ATXN2 expr inh -15%, ATXN viability inactive and KB-3-1 tox inactive.
For CCC(C)N1C(=O)/C(=C/c2c(NCCCOC(C)C)nc3c(C)cccn3c2=O)SC1=S (stereo not given) the results were HT1080 IDH1KD tx 13%, KB-V1 MDR tox 6.5µM*, HT1080-NT tox 14%, ATXN2 expr inh -20%, ATXN viability inconclusive and KB-3-1 tox inactive.
`Nc1nc(N)c2cc(Sc3ccc(Cl)cc3)ccc2n1` gave HT1080 IDH1KD tx 5.8µM*, KB-V1 MDR tox inconclusive, HT1080-NT tox 2.6µM* and KB-3-1 tox inconclusive.
`COc1ccc(NC(=O)CSc2nc(C)c3c(c2C#N)CCCC3)cc1` gave HT1080 IDH1KD tx 10%, KB-V1 MDR tox 4.6µM*, HT1080-NT tox 3%, ATXN2 expr inh -6%, ATXN viability inactive and KB-3-1 tox inactive.
